The sample as a whole holds a higher share of hits than the screen did.
ER stress surv: ER stress cell death inhibition; CSM14.1 thapsigargin ER stress survival, ATP luminescence; relative survival (cellular ATP), % at 15 µg/mL (by protocol); actives 0.33% (n = 48,000);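 active = survival measured by cellular ATP above 50% at 15 µg/ml in the first screen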;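 also: cell death triggered by about 15 µM thapsigargin; ATP read 24 h after thapsigargin was added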
Of the large screens only hits and unclear results are named; the others gave an inactive call.

O=C(NC(c1ccccc1)c1ccc2cccnc2c1O)c1ccccc1 (stereo not given)	none
COc1ccc(C2CC(=O)C3=C(C2)Nc2ccccc2NC3c2ccccc2Cl)cc1 (stereo not given)	ER stress surv 101
COc1ccc2oc(=O)c(-c3csc(N/N=C/c4ccco4)n3)cc2c1	none
O=C(O)/C=C/C(=O)Nc1ccc(OC(F)(F)Cl)cc1	ER stress surv 107.5
Cc1c(-c2cccs2)nc2ccccc2c1C(=O)O	none
O=S(=O)(Nc1cccc(F)c1)c1ccc2ccccc2c1	none
CCN(c1ccccc1)S(=O)(=O)c1c(C)cc(C)cc1C	none
CC(C)OP(=O)(OC(C)C)C(Nc1cccc(N)c1)c1cccc(N)c1 (stereo not given)	ER stress surv 81
COc1ccc(C2CC(=O)C3=C(C2)Nc2ccccc2NC3c2c(Cl)cccc2Cl)cc1 (stereo not given)	none
O=C1c2ccccc2C(=O)N1CC#CCN1CCN(C(c2ccccc2)c2ccccc2)CC1	ER stress surv 68
Cc1ccc(/C=C2\N=C(c3ccc(Cl)cc3)OC2=O)cc1	none
COc1ccccc1OCCNC(=O)c1ccc(F)c2ccccc12	none
COc1ccc(N(CC(=O)Nc2ccc(OC)cc2OC)S(=O)(=O)c2ccc(C)cc2)cc1	none
COc1ccccc1C1Nc2ccc(C(=O)c3ccccc3)cc2NC2=C1C(=O)CCC2 (stereo not given)	none
O=C(CN1C(=O)/C(=C/c2ccccc2)SC1=S)NNC(=O)c1ccncc1	none
CCOP(=O)(CN(C)S(=O)(=O)c1ccc(C)cc1)OCC	none
COc1cc(CN2CCN(C(=O)c3cccc(Cl)c3)CC2)cc(OC)c1OC	none
COc1ccc(NC(=O)CCN2C(=O)/C(=C\c3cccc(OC)c3)SC2=S)cc1	none
Cc1ccc(C(=O)N2c3c(C)cccc3C(Nc3ccccc3C)CC2C)cc1 (stereo not given)	none
O=C(N/N=C/c1ccccc1O)c1c[nH]c2ccccc12	none
COc1ccc(S(=O)(=O)Nc2ccc(Br)cc2F)cc1	none
COc1ccc(NC(=O)c2cc(-c3ccc(OC)cc3OC)nc3ccccc23)c(OC)c1	none
COc1ccc(C2CC(=O)C3=C(C2)Nc2ccccc2NC3c2ccccc2C)cc1 (stereo not given)	ER stress surv 99
CCN(C(C)=O)C1=C(O)c2ccccc2C(=O)C1=O	none
Cc1ccc2c(nc3s/c(=C\c4ccc(Cl)cc4Cl)c(=O)n32)c1C	none
COc1ccc(N2C(=O)NC(=O)/C(=C\c3ccc(-c4ccccc4C(=O)O)o3)C2=O)cc1	none
CCCOc1ccc(C(CC(=O)c2ccc(Cl)cc2)S(=O)(=O)c2ccccc2)cc1 (stereo not given)	none
O=C1CC(c2ccccc2)CC2=C1C(c1ccccc1Cl)Nc1ccccc1N2 (stereo not given)	none
CC(C)OP(=O)(OC(C)C)C(Nc1cccc([N+](=O)[O-])c1)c1cccc([N+](=O)[O-])c1 (stereo not given)	none
COc1ccc(C2Nc3ccccc3NC3=C2C(=O)CC(c2ccc(Cl)cc2)C3)cc1 (stereo not given)	none
O=C(O)/C=C/C(=O)Nc1ccc(-c2ccc(NC(=O)/C=C/C(=O)O)cc2)cc1	none
O=C1NC(=O)N(c2ccccc2)C(=O)/C1=C\c1cccn1-c1cccc([N+](=O)[O-])c1	none
O=C(CN1CC[n+]2c(-c3cccs3)csc21)c1ccccc1	ER stress surv 59
COc1ccc(-c2nc3ccccc3c(C(=O)Nc3ccc(C)cc3)c2C)cc1	none
COc1ccccc1C(NC(=O)Cc1ccccc1)c1ccc2cccnc2c1O (stereo not given)	none
CCCOc1cccc(C(=O)Nc2ccc(C(=O)Nc3ccccc3C(=O)O)cc2)c1	none
O=C(Nc1ccc(S(=O)(=O)N2CCOCC2)cc1)c1ccc(Br)s1	none
COc1ccc(C(=O)N2c3ccccc3N(Cc3ccccc3)C(=O)C2(C)C)cc1	ER stress surv 110
O=C1CC(N2CCN(c3ccccc3)CC2)C(=O)N1c1ccc(F)cc1 (stereo not given)	none
O=C(C(c1ccccc1)c1ccccc1)N1CCN(Cc2ccc(F)cc2)CC1	ER stress surv 63
COc1ccc(C2Nc3ccc(C(=O)c4ccccc4)cc3NC3=C2C(=O)CCC3)c(OC)c1 (stereo not given)	none
COc1ccc(C(=O)NCCOc2ccccc2OC)cc1OC	none
COc1ccccc1N(CC(=O)Nc1ccccc1Cl)S(=O)(=O)c1ccccc1	none
COc1ccc(C2CC(=O)C3=C(C2)Nc2ccccc2NC3c2ccc(C)cc2)cc1 (stereo not given)	none
COc1ccc(C2CC(=O)C3=C(C2)Nc2ccccc2NC3c2ccccc2OC)cc1 (stereo not given)	none
COc1ccc(NC(=O)c2c(C)c(-c3ccc(C)cc3)nc3ccccc23)c(OC)c1	ER stress surv 68
CC(C)c1ccc(NC(=O)CCN2C(=O)c3ccccc3C2=O)cc1	none
Cc1ccccc1CN1CCN(C(=O)C(c2ccccc2)c2ccccc2)CC1	ER stress surv 97
CCOc1ccccc1N1CCN(C(=O)c2cc(OC)c(OC)c(OC)c2)CC1	none
COc1ccc(C2CC(=O)C3=C(C2)Nc2ccccc2NC3c2ccc(OCc3ccccc3)cc2)cc1 (stereo not given)	ER stress surv 94
Cc1ccc(C(=O)Nc2ccccc2)cc1[N+](=O)[O-]	none
Cc1ccc(C(=O)Nc2c(C(C)C)cccc2C(C)C)cc1[N+](=O)[O-]	none
COP(=O)(OC)C(Nc1cc(Cl)cc(Cl)c1)c1cccc(O)c1 (stereo not given)	none
O=C(CSc1nnc(-c2cccs2)n1-c1ccccc1)c1ccccc1	none
O=C(CC(c1ccccc1)c1ccccc1)N1CCN(Cc2ccccc2)CC1	none
CCOc1ccccc1N1CCN(C(=O)c2sc3ccccc3c2Cl)CC1	ER stress surv 125
COc1cccc(-c2nc3sc4c(c3c(=O)[nH]2)CCCC4)c1	none
CCN(CC)C(=Nc1ccccc1)n1cncn1	none
Cc1ccccc1C(=O)N1CCN(Cc2ccccc2)CC1	none
CN(C)c1ccc(C2Nc3ccc(C(=O)c4ccccc4)cc3NC3=C2C(=O)CCC3)cc1 (stereo not given)	ER stress surv 97
COc1ccc(C(=O)N2CCN(Cc3cccc(F)c3)CC2)cc1	none
CC1(C)C(=O)N(Cc2ccccc2)c2ccccc2N1C(=O)c1ccc([N+](=O)[O-])cc1	none
CCOc1ccc(NC(=O)/C=C\C(=O)O)cc1	none
Cc1ccccc1CN1CCN(C(=O)c2cccc(Cl)c2)CC1	none
O=C(O)CSc1nnc(COc2ccccc2)n1-c1ccc(Cl)cc1	none
COc1ccc(NC(=O)Nc2ccc(Cl)c(Cl)c2)cc1	none
CCOc1ccccc1N1CCN(C(=O)c2cccc(Cl)c2)CC1	none
N#CCC(=O)N1CCN(C(c2ccccc2)c2ccccc2)CC1	none
COc1cccc(NC(=O)CCN2C(=O)/C(=C/c3ccc(C)cc3)SC2=S)c1	none
CC1(C)C(=O)N(Cc2ccccc2)c2ccccc2N1C(=O)c1ccc(Cl)cc1	none
O=C1c2ccccc2C(=O)N1c1ccc2nc(SCc3ccc(F)cc3)sc2c1	none
COc1ccc(NC(=O)CCN2C(=O)/C(=C\c3ccc(C)cc3)SC2=S)cc1	ER stress surv 51
COc1ccc(C(=O)NCCOc2ccccc2F)cc1OC	none
C(#Cc1ccccc1)CN1CCN(CC#Cc2ccccc2)CC1	none
O=C1C(c2ccccc2)C(c2cccs2)NC(c2cccs2)C1c1ccccc1 (stereo not given)	none
COc1ccc(S(=O)(=O)N(CCc2ccccc2)CC(=O)Nc2ccc(C)cc2C)cc1	none
CC(=O)NC(c1ccc2c(c1)OCO2)c1ccc2cccnc2c1O (stereo not given)	ER stress surv 77
CCOc1ccc2nc(NC(=O)c3ccccc3-c3ccccc3C(=O)O)sc2c1	none
